Compounds with a hit are over-represented: about 2.7% of the library has one in this group of screens.
PP1 inh: blocks human PP1-alpha phosphatase, a PP5 counter-screen; P62136; purified PP1alpha, OMFP fluorescence; inhibition, % at 6.7 µM; 320,000 tested, 0.9% active; AID 2235;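 active = inhibition above the mean inhibition of all tested compounds plus 3 SD, computed separately for each screening campaign, cut at about 15% in these data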
PP5 inh: blocks human protein phosphatase 5 activity; P53041; purified PP5c, OMFP substrate fluorescence; inhibition, % at 6.7 µM; 320,000 tested, 0.18% active;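 active = inhibition above the campaign's mean inhibition across all tested compounds plus 3 SD, cut at about 9.5% in these data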;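 also: 0% = DMSO only and 100% = 100 µM cantharidin control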
Target sequence (P53041 whole entry, looked up): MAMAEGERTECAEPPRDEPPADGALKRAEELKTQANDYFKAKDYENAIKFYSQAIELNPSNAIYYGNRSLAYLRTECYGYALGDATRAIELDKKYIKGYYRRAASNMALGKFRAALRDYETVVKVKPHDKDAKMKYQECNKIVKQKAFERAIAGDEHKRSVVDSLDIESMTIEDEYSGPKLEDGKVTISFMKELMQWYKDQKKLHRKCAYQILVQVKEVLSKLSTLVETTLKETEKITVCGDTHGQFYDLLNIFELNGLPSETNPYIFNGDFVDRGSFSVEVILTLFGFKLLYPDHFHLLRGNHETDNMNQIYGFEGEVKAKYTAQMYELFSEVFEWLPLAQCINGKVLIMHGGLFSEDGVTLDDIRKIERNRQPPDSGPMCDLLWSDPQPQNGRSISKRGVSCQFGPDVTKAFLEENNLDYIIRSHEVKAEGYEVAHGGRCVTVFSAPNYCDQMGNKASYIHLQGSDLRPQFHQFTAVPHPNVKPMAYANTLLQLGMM
PREPL inhibitor: human PREPL enzyme inhibition. Q4J6C6. 320,000 tested, 0.68% active. inhibition, % at 5.96 µM. recombinant PREPL, fluorescence polarization activity-based probe. AID 2751; in the data active = inhibition above about 43%;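 also: 0% = enzyme with DMSO and 100% = wells lacking enzyme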
ANO1 activ: mouse TMEM16A channel activation, primary screen. HEK293 TMEM16A/YFP-H148Q/I152L, iodide quench fluorescence; hits give low values. B-score at 10 µM. 340,000 tested, 0.3% active;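 active = fluorescence-ratio B-score plate-corrected deviation score at least 3 library SD below zero, with starting fluorescence score within 5 deviations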;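 also: channel opened by trigger with iodide after compound preincubation; score built on the fluorescence ratio of max minus min over baseline; more negative score means more quench and so TMEM16A activation or potentiation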
DNA FID counter: displaces DNA intercalator in HCV helicase counter-screen; inhibition, % at 7.9 µM; AID 1845; 290,000 tested, 0.17% active; DNA fluorescent intercalator displacement, fluorescence; in the data active = inhibition above about 37%;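 also: 0% = vehicle and 100% = reference compound; higher means more ethidium bromide displaced from hairpin DNA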
TMEM16A inh: inhibitors of mouse TMEM16A calcium-activated chloride channel; Q8BHY3; HEK293 TMEM16A/YFP iodide influx fluorescence, ionomycin; normalized B-score (activity score, 25-100; higher = stronger inhibition) at 10 µM; 310,000 tested, 1.2% active; AID 588511;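 active = ratio plate-corrected score three or more library SD toward inhibition, starting fluorescence score within five deviations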;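 also: score derived from kinetic fluorescence span divided by baseline fluorescence per well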
PP1 inh confirm: confirmation of human PP1 phosphatase inhibitors; purified PP1alpha, OMFP substrate fluorescence; inhibition, % at 6.7 µM; 1,900 tested, 52% active; shares compounds with PP1 inh;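 active = mean PP1 inhibition above a set limit taken from the earlier primary screen, cut at about 15% in these data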
PP5 inh counter: counter-screen for PP1 inhibitors: human PP5 phosphatase inhibition. shares compounds with PP1 inh. purified PP5c, OMFP fluorescence. inhibition, % at 6.7 µM. 1,900 tested, 4% active. AID 2360;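 active = mean PP5 inhibition over triplicate wells above about 9.5% taken from the earlier PP1 screen, limit read from the data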
The depositor's hits bear a star; i = inactive; . = not tested or not shown.

SMILES	PP1 inh	PP5 inh	PREPL inhibitor	ANO1 activ	DNA FID counter	TMEM16A inh	PP1 inh confirm	PP5 inh counter
O=C(O)c1ccc(NC(=O)C2C3CCC(O3)C2C(=O)O)cc1 (stereo unspecified)	75.3*	78.7*	5.8	i	4.6	i	30.6*	37.5*
COc1ccc([C@H]2CC(=O)C=C(c3cc4ccccc4s3)C2)cc1OC	-1.2	0.7	0.1	i	.	.	.	.
CC1(c2ccccc2)NC(=O)N(CC(=O)N2CCN(S(=O)(=O)c3cccc([N+](=O)[O-])c3)CC2)C1=O (stereo unspecified)	-7.3	0.0	6.4	i	.	i	.	.
CC1Cc2ccccc2N1C(=O)COC(=O)c1ccc([N+](=O)[O-])o1 (stereo unspecified)	.	.	26.3	i	.	.	.	.
O=c1cc(CN2CCN(c3ccccc3O)CC2)nc2sccn12	-4.0	-1.8	-3.8	i	-4.6	i	.	.
CCn1nc([N+](=O)[O-])c(C(C#N)c2nc3cc(C(F)(F)F)ccc3s2)c(Cl)c1=O (stereo unspecified)	22.3*	6.7	35.2	i	0.7	i	22.1*	4.7
O=C(O)C1=CC[C@@H](c2ccc(Cl)cc2)N(S(=O)(=O)c2ccc(Cl)cc2)[C@H]1c1cccc(Cl)c1	23.1*	-2.9	-1.8	i	.	100*	12.5	-3.6
O=C(CSc1nnc(-c2ccccc2)c(-c2ccccc2)n1)Nc1ccc(Br)cn1	6.0	0.8	-10.3	i	-0.5	i	.	.
Cc1ccc(C)c(NC(=O)CC2Oc3ccccc3NC2=O)c1 (stereo unspecified)	-0.4	1.8	0.4	i	-6.4	i	.	.
Nc1cc2c(cc1Cl)N(Cc1ccccc1)C(=O)CO2	-2.1	-1.1	0.8	i	.	.	.	.
COc1ccc(OC)c2sc(N(CCCN(C)C)C(=O)c3ccc(S(=O)(=O)N4CCc5ccccc5C4)cc3)nc12	20.2*	3.1	1.5	.	.	i	22.5*	1.2
C#Cc1ccc([C@H]2C=C(C(=O)N3CCN(Cc4ccccc4)CC3)O[C@@H](OCc3ccc(CO)cc3)C2)cc1	18.6*	2.1	27.5	i	-25.6	i	20.3*	3.0
CCc1cc(=O)oc2c(C)c(OCC(=O)NC3CC(C)(C)NC(C)(C)C3)ccc12	-6.0	-2.3	41.2	i	18.3	i	.	.
COc1cc([N+](=O)[O-])cc(/C=N/NC(=O)c2cc(-c3ccccc3)nc3ccccc23)c1O	40.0*	-0.6	7.8	i	4.7	i	40.1*	-1.1
CCC(=O)N1N=C(c2c(-c3ccccc3)c3cc(Cl)ccc3[nH]c2=O)CC1c1ccco1 (stereo unspecified)	27.1*	-0.6	-1.0	i	-22.4	i	10.1	-1.2
NC(=O)CC(NC(=O)c1ccc(Br)cc1)c1ccc(N2CCC(Cc3ccccc3)CC2)c([N+](=O)[O-])c1 (stereo unspecified)	19.8*	-1.2	7.5	i	-18.0	i	11.0	-2.3
NC(=O)NC(Cc1ccccc1)C(=O)NNC(=O)COc1ccccc1Cl (stereo unspecified)	.	.	-1.2	i	.	.	.	.
CC(=O)NCCC(=O)NCc1ccc(F)cc1	19.1*	-0.5	2.5	i	1.5	i	-5.7	-6.6
O=C(CSCc1ccccc1Cl)NN=C1CCCCCC1	-3.0	0.3	-49.3	i	-6.3	i	.	.
Cc1cccc(C)c1NCc1nnc(SCC(=O)Nc2nc(-c3ccccc3)cs2)n1-c1ccccc1	-0.7	-0.8	14.8	i	-11.3	i	.	.
COc1cccc(/C=N/NC(=O)c2ccc(-c3ccccc3)cc2)c1O	22.0*	1.8	9.3	i	-11.1	i	24.8*	2.0
COc1ccc(-n2c(=O)cc(N3CCN(c4ccccc4OC)CC3)[nH]c2=O)cc1	-4.2	0.7	7.0	i	-4.3	i	.	.
CC1CCN(S(=O)(=O)c2ccc(S(=O)(=O)N3CCC4(CC3)OCCO4)cc2)CC1	-2.4	1.7	-1.5	i	0.6	i	.	.
CC(Oc1ccc(Br)cc1)C(=O)Nc1nc(-c2ccccn2)cs1 (stereo unspecified)	31.0*	5.5	-5.3	i	-23.6	i	32.2*	-2.1
Cc1ccc(S(=O)(=O)Nc2ccc(C(=O)Nc3cc(C)on3)cc2)cc1	0.3	1.9	1.6	i	-10.9	i	.	.

Screening results (PubChem BioAssay)
